# DAX1 inh: inhibitors of human orphan nuclear receptor DAX1 (NR0B1); P51843; HEK293 Gal4-DAX1 luciferase reporter, luminescence; inhibition, % at 6.75 µM; hit rate 0.99% among 340,000;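 active = inhibition above the mean over all tested compounds plus 3 SD, cut at about 4.2% in these data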;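 note: inhibition shows as a rise in luminescence from relieved DAX1 repression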
# Target sequence (P51843 207-470 limits assumed): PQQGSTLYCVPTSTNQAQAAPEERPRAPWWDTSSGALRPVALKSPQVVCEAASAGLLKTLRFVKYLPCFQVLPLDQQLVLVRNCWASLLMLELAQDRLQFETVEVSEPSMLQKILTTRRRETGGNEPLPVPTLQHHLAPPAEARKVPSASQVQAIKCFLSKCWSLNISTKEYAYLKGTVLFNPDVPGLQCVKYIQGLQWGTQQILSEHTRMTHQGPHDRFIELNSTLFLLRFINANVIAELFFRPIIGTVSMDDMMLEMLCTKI
# AHR act: activators of human aryl hydrocarbon receptor; hit rate 2.5% among 320,000; activation, % at 5 µM; AHR-responsive luciferase reporter cells, luminescence; P35869; in the data active = activation above about 47%
# GAA850 FXN act: activators of GAA850 frataxin (FXN) promoter; activation, % at 6 µM; HEK293 lucGAA850 FXN promoter luciferase reporter, 24 h; percent of 10 µM SAHA response; hit rate 0.56% among 360,000; AID 540364;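 active = activation above the average of all compounds screened plus 3 SD, cutoff fixed separately per campaign, cut at about 7.5% in these data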
# HSF1 activator: increases HSF-1 driven luciferase reporter signal. NIH3T3-HGL HSF-1 luciferase reporter, MG132, 8 h; 100% = twice DMSO control signal. activation, % at 9 µM. hit rate 1.7% among 300,000. AID 504408;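 active = mean replicate activation of at least 50% with a set share of replicates each reaching 50%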
# HSF1 inh: HSF1 inhibition; activity change, negative = inhibition, % at 7.5 µM (by protocol); AID 2098; hit rate 0.77% among 300,000; NIH3T3-HGL HSE-luciferase, MG132-induced, luminescence 8 h; hits give low values;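 active = more than half of replicate wells show activity change below -50%, luminescence cut by over half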;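 note: luciferase reports HSF-1 transcriptional activity via heat shock element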
# Hits are given with their value; i = inactive; nt = not tested or not shown. In the library only some 5.4% were active in any assay of this set; here they are far more common.
SMILES,DAX1 inh,AHR act,GAA850 FXN act,HSF1 activator,HSF1 inh
COc1ccc(/C(N)=N/OC(=O)c2c(-c3ccccc3Cl)noc2C)cc1OC,i,nt,i,i,i
COc1ccc(-c2cc3nc(C)cc(N4CC(C)CC(C)C4)n3n2)cc1 (centres undefined),i,50,i,nt,nt
CC(=O)c1ccc(Nc2cnn(C34CC5CC(CC(CC(=O)O)(C5)C3)C4)c(=O)c2Cl)cc1,5.4,i,i,i,i
CC(Oc1ccc2ccc(=O)oc2c1)C(=O)NCCN1CCOCC1 (centres undefined),i,i,i,i,i
C#CCn1c(=NC(=O)c2cccs2)sc2cccc(OC)c21,i,i,i,i,i
c1cncc(C2OCC3(CO2)COC(c2cccnc2)OC3)c1 (centres undefined),i,i,i,i,i
COc1ccccc1CNC(=O)/C=C/c1ccc(Br)o1,i,i,i,i,i
O=C(NCc1nc2ccccc2[nH]1)C1=C[C@@H](c2ccccc2)C[C@@H](OCCCCO)O1,i,57,i,i,i
CC1(C)CC(=O)C(C=Nc2ccc3cn[nH]c3c2)=C(O)C1,i,i,i,54,i
Cc1ccccc1-c1nc(CS(=O)(=O)CC(=O)N2CCN(C)CC2)c(C)o1,i,i,i,i,i
COCCOc1ccc(C(F)(F)F)cc1NC(=O)CN1C(=O)NC(C)(c2ccc3c(c2)OCO3)C1=O (centres undefined),7.6,i,i,i,i
N#CC1=C(N)NC(SCC(=O)O)=C(C#N)C12CCCC2,i,i,i,i,i
CCCCCN(C(=O)CCC(=O)OCC(=O)Nc1ccc(C)cc1F)c1c(N)n(CCCC)c(=O)[nH]c1=O,i,i,i,i,i
COc1ccc(-c2csc(-c3ccccc3)n2)c(OC)c1,4.6,i,i,54,i
Cc1ccc(NC(=O)c2cc(=O)c3ccccc3o2)cc1,i,55,i,i,i
Clc1cccc(Nc2nc(-c3cccnc3)cs2)c1,5.4,55.1,i,i,i
Cc1ccc(S(=O)(=O)N2CCN(C(=O)CCC(=O)Nc3ccc(Br)c(C)c3)CC2)cc1,i,nt,i,nt,nt
CN(C)CCCNCC(=O)c1c(-c2ccccc2)n(C)c2ccccc12,i,i,i,i,i
COc1ccc(NC(=O)CN(C)S(=O)(=O)c2ccc3c(c2)CCC(=O)N3)c(OC)c1,i,i,i,i,-86.3
Cc1ccc(-c2nnn(CC(=O)N(CC(=O)NC3CCCCC3)c3ccccc3F)n2)o1,4.2,nt,i,i,i
CC(=O)Nc1ccc2nc(-c3ccccn3)[nH]c2c1,i,i,i,i,i
Cc1cc(C)n(CC(=O)Nc2ccc3c(c2)OCO3)c(=O)c1C#N,i,i,i,i,i
O=C1c2ccccc2C(=O)N1CCCc1c[nH]c2ccccc12,i,i,i,i,i
CCN1CCN(C(=O)c2ccc3c(c2)N(Cc2ccccc2F)C(=O)c2ccccc2S3(=O)=O)CC1,i,i,i,i,i
COc1ccc(NC(=O)O/N=C/c2ccncc2)cc1,4.6,i,i,i,i
SMILES,DAX1 inh,AHR act,GAA850 FXN act,HSF1 activator,HSF1 inh
O=C(N/N=C/c1cn(-c2ccccc2)nc1-c1cc2ccccc2o1)c1ccncc1,i,68.3,i,i,i
COc1ccc(NC(=O)c2cccs2)cc1NC(=O)c1ccco1,i,i,i,i,i
[O-][n+]1c2cc(C(F)(F)F)ccc2c2n1CCN=C2c1ccc(Cl)cc1,i,63,i,i,i
COc1cc2c(cc1OC)C(C)N(S(=O)(=O)c1ccc(C)cc1)CC2 (centres undefined),i,i,i,60,i
Cc1ccc(S(=O)(=O)N(C)c2ccc(OCC(=O)Nc3nc4c(ccc5ccccc54)s3)cc2)cc1,i,47,i,i,i
COc1cc(C(=O)NC2CCN(Cc3nnnn3Cc3cccs3)CC2)cc(OC)c1OC,i,i,i,i,-68
O=C(OCCCN1CCOCC1)c1ccc(O)c(O)c1,i,i,i,i,-65.0
COC(=O)c1ccc(Cn2c(C)c(C(=O)NCc3cccc([N+](=O)[O-])c3)sc2=O)o1,nt,nt,i,nt,nt
O=C1OC(/C(=C\Nc2ccc(F)cc2F)[N+](=O)[O-])c2ccccc21 (centres undefined),i,i,i,i,i
Clc1nc2c(ccc3ccccc32)[nH]1,nt,i,i,i,i
Nc1ncc(Br)cc1N=Cc1ccccc1,i,i,9.9,i,i
C=CCN1C(=O)c2ccc(C(=O)N3CCN(S(=O)(=O)c4cccc([N+](=O)[O-])c4)CC3)cc2C1=O,i,i,i,nt,nt
Cn1ncc(N=Cc2ccccc2)c1C(N)=O,i,i,i,i,i
CCCc1ccc2oc(C(=O)NCCc3cnn(C)c3)c(C)c2c1,i,49,i,i,i
Cc1ccc(C(=O)NCC(=O)OCC(=O)Nc2ccc3[nH]c(=O)[nH]c3c2)cc1,i,i,i,i,i
COC(=O)c1sc2nc3c(cc2c1N)C(=O)CC(C)(C)C3,i,i,i,i,i
CCOc1ccc(Nc2ncnc3ccc([N+](=O)[O-])cc23)cc1,i,50,i,i,i
Cc1ccc(C)c(S(=O)(=O)N/N=C/c2ccc(F)cc2)c1,i,74,i,i,i
CN(C(=O)COc1ncnc2ccccc12)C1CCCCC1,i,i,i,nt,nt
CCCOc1ccc(F)cc1-c1cc(C(=O)NCc2ccco2)[nH]n1,nt,nt,i,nt,nt
[O-][N+](=Cc1ccccc1)c1ccc(Cl)cc1,i,nt,i,nt,nt
COc1cc(-c2nnc3sc(C4CCCCC4)nn23)cc(OC)c1OC,i,i,i,i,i
Cc1[nH]nc(N)c1N=Nc1ccc(Br)cc1,nt,68,nt,i,i
C/C(=N/NS(=O)(=O)c1ccc(Cl)cc1)c1ccncc1,i,i,i,i,i
Cc1cn(Cc2ccccc2Cn2cc(C)c(=O)[nH]c2=O)c(=O)[nH]c1=O,i,i,i,71,i
SMILES,DAX1 inh,AHR act,GAA850 FXN act,HSF1 activator,HSF1 inh
COc1ccc(NC(=O)C2Cc3c(-c4cccc(F)c4)ccnc3O2)cc1OC (centres undefined),nt,nt,i,nt,nt
Cc1ccc(Cn2c(Sc3nccc(C)n3)nc3c2c(=O)[nH]c(=O)n3C)cc1,i,i,i,i,i
CCC(C)CCN1C(Nc2ccccc2)=NC[C@@H]1CC(C)C (some centres undefined),4.8,i,i,i,i
CCOC(=O)c1c(NC(=O)CSc2nnc(CNc3ccc(Cl)cc3)o2)sc(C)c1C,i,i,i,67,i
N#CCCN1CCN(S(=O)(=O)c2ccc(S(=O)(=O)NCc3ccccc3)cc2)CC1,5.4,i,i,i,i
O=C(Nc1ccc2c(c1)CCC2)c1ccc(F)cc1,i,i,i,i,i
Cc1ccc(C(=O)Oc2oc(-c3ccccc3)nc2C=Nc2ccc(N(C)C)cc2)cc1,i,57.6,i,143.8,i

# Screening results deposited in PubChem by several laboratories.
